Sampled rows, rich in hits. Any-hit rate of the full collection: about 19%.
KB-3-1 cytotox = KB-3-1 parental cell cytotoxicity | actives 1.4% (n = 400,000) | Potency, µM (series often up to 46.1 µM), hits mostly cytotoxic | KB-3-1 viability, CellTiter-Glo ATP luminescence, 72 h; further: nearly all actives have a fitted effect of over 60% in size
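Using CellTiter-Glo luminescence, growth of non-resistant KB-3-1 adenocarcinoma cells is assessed 72 h after pin-tool compound addition at 37 °C. Normalized responses across the concentration series yield fitted curves.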
TDP1 cell CPT = DT40-hTDP1 cell growth loss with CPT. actives 12% (n = 420,000). Potency, µM (series often up to 46.2 µM), for inactives: top-dose activity change, negative = growth inhibition, actives largely listed as inhibitors. chicken DT40 Tdp1-/-;hTDP1 cells + 20 nM CPT, ATP luminescence, 48 h. AID 686979; further: nearly all actives have a fitted effect of over 55% in size
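Chicken DT40 Tdp1-/- cells complemented with human TDP1, 400 cells/well, exposed to compounds plus 20 nM camptothecin for at least 48 h at 37 C; viability read as ATP content by CellTiter-Glo luminescence.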
HT1080 IDH1KD tx = toxicity to HT-1080 IDH1 knockdown cells (counter line); HT-1080 IDH1 knockdown viability, ATP luminescence, 48 h; Potency, µM (series often up to 46.1 µM), inactives show at the highest dose activity, negative = toxicity, actives largely listed as cytotoxic; actives 2% (n = 360,000); AID 686971;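 further: 0% = DMSO wells and -100% = cell-free medium wells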
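Cytotoxicity counter-line: IDH1KD HT-1080, 48 h, CellTiter-Glo. Curves classed by r2, magnitude and activity.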
DT40 TDP1 no CPT = qHTS for Inhibitors of human tyrosyl-DNA phosphodiesterase 1 (TDP1): qHTS in cells in absence of CPT; DT40 Tdp1-/- hTDP1 cells, no CPT, ATP luminescence, 48 h; AID 686978, 2013; Potency, µM (doses to about 46.2 µM), for the others: top-dose activity change, negative = growth inhibition, hits mostly inhibitors; actives 15% (n = 420,000); further: nearly all actives have a fitted effect of over 55% in size
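DT40 Tdp1-/-;hTDP1 cells, no CPT (DMSO vehicle only), 400 cells/well; compounds pin-transferred; ≥48 hr, 37 °C; CellTiter-Glo 30 min RT dark, luminescence read.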
HT1080NT lethal = kills 2HG-producing HT-1080-NT fibrosarcoma cells; actives 1.6% (n = 360,000); HT-1080-NT fibrosarcoma viability, CellTiter-Glo ATP luminescence, 48 h; Potency, µM (doses to about 46.1 µM), for inactives: at the highest dose activity, negative = less viability, hits mostly cytotoxic; AID 686970;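 further: NT is the 2HG producing partner of a matched IDH1 knockdown line; 0% = DMSO-treated cells and -100% = media-only wells without cells; nearly all actives have a fitted effect of over 55% in size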
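Fibrosarcoma NT cells, 750 per well in 5% FBS RPMI, were exposed to compound for 48 hours. Viability: CellTiter-Glo luminescence.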
KB-V1 cytotox = kills drug-selected multidrug resistant KB-V1 cells; KB-V1 MDR cells viability, CellTiter-Glo, 72 h; Potency, µM (doses to about 46.1 µM), most hits filed as cytotoxic; actives 3.4% (n = 400,000); further: nearly all actives have a fitted effect of over 60% in size
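Cells of the MDR subline KB-V1 are plated, dosed with compound at multiple concentrations, and incubated 72 h at 37 degrees C; CellTiter-Glo is then added and luminescence read after 10 min.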
* hit, by the source's call; i = inactive; ? = inconclusive; · = not tested or not shown; ! = not active in a repeat. The call rests on the fitted dose curve; in most records, active means well fitted curve in the direction sought with a large enough effect; inconclusive means small, poorly fitted or top-dose-only effect, or another doubt; inactive means no such curve, though single readings can be large; an effect the other way counts as inactive or inconclusive. Unless noted, on the % scale 0 is the no-effect control and ±100 the full control effect; potency means the concentration at half of the fitted maximal effect.

SMILES	KB-3-1 cytotox	TDP1 cell CPT	HT1080 IDH1KD tx	DT40 TDP1 no CPT	HT1080NT lethal	KB-V1 cytotox
CC(C)CN=C(NS(=O)(=O)c1ccccc1)C(Cl)(Cl)Cl	8.2µM*	4.6µM*	6.5µM*	5.8µM*	6.5µM*	?
C[C@]12CCC3c4ccc(O)cc4CCC3C1CC/C2=N\N (some centres undefined)	i	-26%	6%	?	9%	i
Cc1ccc2nc(-c3ccc(NC(=O)c4ccc(S(C)(=O)=O)cc4)cc3)sc2c1	·	21µM*	·	?	·	·
Cc1cc(OC(C)C(=O)Nc2ccncc2)ccc1Cl (centres undefined)	i	13µM*	-21%	23µM*	-18%	?
COc1ccc(-c2nc3cnc(OC)nc3n(CCC#N)c2=O)cc1	·	-8%	·	-3%	·	·
Cc1ccc(/C=N/NC(=O)c2cc(-c3ccc(C)o3)[nH]n2)cc1	?	13µM*	21µM*	15µM*	?	?
Cc1ccccc1OCc1nnc(SCc2cc(=O)c3cccc(F)c3[nH]2)n1C	i	?	·	?	·	i
CCOC(=O)N1CCN(Cc2cc(=O)oc3ccc4ccccc4c23)CC1	i	23µM*	1%	?	2%	i
CCc1nnc(NC(=O)CSc2nc(C)c3c(c2C#N)CCCC3)s1	?	18µM*	?	18µM*	?	?
CC(C)CC1Nc2ccc(C(=O)NCCCN3CCOCC3)cc2NC1=O (centres undefined)	?	26µM*	4%	16µM*	4%	i
CCOC(=O)N1CCC2(CC1)C(C#N)=C(N)Oc1n[nH]c(CSc3ccc(C)cc3)c12	i	7.3µM*	?	?	?	i
CCOc1ccc(OCC)c(S(=O)(=O)N2CCCCC2C)c1 (centres undefined)	i	23µM*	-10%	?	-7%	i
Cc1ccc(F)cc1-c1nc(NCC2CC2)nc2ccsc12	i	?	-8%	?	-14%	i
COCCn1c(=NC(=O)c2ccc(S(=O)(=O)N3CCOCC3)cc2)sc2cc(S(N)(=O)=O)ccc21	i	?	-23%	?	-17%	i
COc1ccc(CCNC(=O)C(C)n2c(=O)cc(C(F)(F)F)c3c(C)nn(C)c32)cc1OC (centres undefined)	i	?	·	?	·	i
COc1ccc(CCN(C)C(=O)c2oc3ccccc3c2C)cc1OC	i	?	0%	?	0%	i
CC(=O)N1CCOc2cc(S(=O)(=O)N3CCN(c4ccccc4)CC3)c(Cl)cc21	i	5%	-3%	4%	-4%	i
COc1cccc(-c2ccc3c(N)c(C(=O)Nc4ccc(Cl)cc4F)sc3n2)c1	i	-24%	·	?	·	i
CCS(=O)(=O)c1nc(S(=O)(=O)c2ccc(C)cc2)c(NC(C)c2ccccc2)s1 (centres undefined)	i	?	·	?	·	i
CN(C)CCCOc1ccc(C(C)(C)c2ccccc2)cc1	?	?	-3%	18µM*	-5%	i
CCc1nc2ccc(C(=O)NCCN(C)C)cn2c1N(CC)CCOC	i	-1%	?	16%	13%	i
COc1cc(/C=N/NC(=S)NCCN2CCOCC2)cc(OC)c1OC	i	19%	0%	?	29%	i
Clc1ccc(-c2csc(=Nc3cccnc3)n2CCCn2ccnc2)cc1Cl	15µM*	23µM*	-23%	15µM*	-25%	10µM*
CCCCN1CCCC[C@H]1C(=O)Nc1c(C)cccc1C	·	1%	·	-29%	·	·
Cc1ccc(Nc2cc(C)nc(NCc3ccccc3)n2)cc1	?	2.6µM*	18µM*	2.6µM*	21µM*	12µM*
SMILES	KB-3-1 cytotox	TDP1 cell CPT	HT1080 IDH1KD tx	DT40 TDP1 no CPT	HT1080NT lethal	KB-V1 cytotox
CCC1=NN(C(=O)c2ccc(C)cc2)C(O)(c2ccc(Br)cc2)C1 (centres undefined)	i	?	-26%	?	-19%	21µM*
CN1CCN(C(=O)C(=O)Nc2c3c(nn2-c2cccc(Cl)c2)CSC3)CC1	i	0%	·	-5%	·	i
CCC(C(=O)Nc1cc(F)ccc1F)n1nc(C)c2c(C)n(-c3ccc(C)cc3)nc2c1=O (centres undefined)	?	15µM*	-6%	16µM*	-18%	?
CCCCN(C)CCNC(=O)c1ccc2c(=O)n(CCc3ccccc3)c(=O)[nH]c2c1	i	13µM*	·	23µM*	·	i
O=C(CSc1nnc2ccc(-c3ccccn3)nn12)N1CCCC1	i	0%	5%	21%	1%	i
CCCS(=O)(=O)N1CCC(C(=O)NCCOC)CC1	i	-6%	·	-33%	·	?
Nc1ncnc2c1ncn2C1C=C(CO)C(O)C1O (centres undefined)	8.2µM*	0.037µM*	?	0.16µM*	?	?
CCOc1cc(N2CCOCC2)c(OCC)cc1NC(=O)COc1cccc(CC)c1	i	18µM*	-2%	8.2µM*	-2%	?
CCc1ccc2c(c1)C(c1cccs1)=NNC(c1cccnc1)=N2	i	-29%	-13%	-28%	-1%	i
C=CCn1c(N)c(C(=O)Nc2cccc(C)c2)c2nc3ccccc3nc21	i	-24%	?	-15%	-9%	21µM*
Cc1cc(C)c2oc(C(=O)Nc3c(C(=O)c4ccccc4)oc4ccccc34)cc(=O)c2c1	i	14%	·	-21%	·	i
C/C(=N\NC(=O)C1CC1)c1ccc(C)c(C)c1	i	6%	-7%	3%	-12%	i
CCOC(=O)N1CCC(NC(=O)c2ccc3c(c2)N(Cc2ccccc2)CCS3)CC1	?	18µM*	2%	15µM*	12%	i
COc1ccc(CCNC2=CC(=O)CCC2)cc1OC	i	-19%	10%	-13%	24%	i
COC(=O)C1CCC(=O)N1C(c1ccc(OC)cc1)c1cc(OC)c(OC)c(OC)c1 (centres undefined)	0.82µM*	1.5µM*	?	1.3µM*	1.2µM*	7.3µM*
CC(C)Cc1nc(SCc2cccnc2)c2c(=O)n(C)c(=O)n(C)c2n1	i	18µM*	-28%	?	-21%	?
Cc1nc(NC(=O)c2ccccc2)sc1-c1cc(C(=O)N2CCOCC2)nn1CCO	i	12%	0%	14%	6%	i
CC(C)(C)c1ccc(C(=O)Nc2cccc(S(=O)(=O)NC3=NCCC3)c2)cc1	i	?	-7%	12µM*	-3%	i

Screens (PubChem)
